Reference: the supplement of paper PMC11732987, “Enantioselective OTUD7B fragment discovery through chemoproteomics screening and high-throughput optimisation” (Communications Chemistry, 2025)

Legend:
Assay in all cases: log2 ratio of Biotin-Ahx-Ub-VS probe labelling (compound/DMSO); higher = less target engagement, active = hit call of the paper (q ≤ 0.05, log2 ratio ≤ -1)
Conditions in all cases: treatment time: 3 h
[1] = compound: ClCC(=O)N[C@H]1CCCc2ccccc12
How it was run: (§1)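 The values are mean compound-versus-vehicle ratios derived by unpaired t-test. For 3 h, triplicate HEK293T lysate samples (495 µg each) were treated with compound at a series of concentrations or with vehicle, after which Biotin-Ahx-Ub-VS was added to 0.5 µM final for 1 h. Labelled deubiquitinases were enriched with NeutrAvidin, digested with LysC and trypsin, and analysed by diaPASEF LC-MS/MS. Ratios are log2 values from global-median-normalised Spectronaut label-free quantities, using proteins with two or more unique peptides.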

[2] = compound: CCC1N(CCc2cc(OC)c(Cl)cc12)C(=O)CCl
How it was run: (§2)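 DUBs in HEK293T lysate were labelled with Biotin-Ahx-Ub-VS (0.5 µM final, 1 h) after a 3 h treatment with compound at 50 or 200 µM or with DMSO, done in triplicate on 495 µg of lysate per sample. NeutrAvidin-enriched proteins were digested with LysC and trypsin and run by diaPASEF LC-MS/MS. Median-normalised label-free quantities gave average base-two log ratios of compound to DMSO by unpaired t-test, restricted to proteins with at least 2 unique peptides.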

[3] = compound: CCCC1N(CCc2cc(OC)c(OC)cc12)C(=O)CCl
How it was run: as §2

[4] = compound: CCC1N(CCc2sccc12)C(=O)CCl
How it was run: as §2

[5] = compound: CN1c2ccccc2C(CS1(=O)=O)NC(=O)CCl
How it was run: as §2

[6] = compound: Cl.ClCC(=O)N1CCc2ncncc2C1
How it was run: as §2

[7] = compound: Cl.Cn1ncc2C(CCCc12)NC(=O)CCl
How it was run: as §2

[8] = compound: ClCC(=O)NC1CCOc2ccccc12
How it was run: as §2

[9] = compound: ClCC(=O)NC1CCCc2ccccc12
How it was run: as §1

[10] = compound: ClCC(=O)N[C@@H]1CCCc2ccccc12
How it was run: as §1

Measured: log2 ratio of Biotin-Ahx-Ub-VS probe labelling

USP48 (UniProt Q86UV5)
UniProt Q86UV5, sequence (Q86UV5 whole entry): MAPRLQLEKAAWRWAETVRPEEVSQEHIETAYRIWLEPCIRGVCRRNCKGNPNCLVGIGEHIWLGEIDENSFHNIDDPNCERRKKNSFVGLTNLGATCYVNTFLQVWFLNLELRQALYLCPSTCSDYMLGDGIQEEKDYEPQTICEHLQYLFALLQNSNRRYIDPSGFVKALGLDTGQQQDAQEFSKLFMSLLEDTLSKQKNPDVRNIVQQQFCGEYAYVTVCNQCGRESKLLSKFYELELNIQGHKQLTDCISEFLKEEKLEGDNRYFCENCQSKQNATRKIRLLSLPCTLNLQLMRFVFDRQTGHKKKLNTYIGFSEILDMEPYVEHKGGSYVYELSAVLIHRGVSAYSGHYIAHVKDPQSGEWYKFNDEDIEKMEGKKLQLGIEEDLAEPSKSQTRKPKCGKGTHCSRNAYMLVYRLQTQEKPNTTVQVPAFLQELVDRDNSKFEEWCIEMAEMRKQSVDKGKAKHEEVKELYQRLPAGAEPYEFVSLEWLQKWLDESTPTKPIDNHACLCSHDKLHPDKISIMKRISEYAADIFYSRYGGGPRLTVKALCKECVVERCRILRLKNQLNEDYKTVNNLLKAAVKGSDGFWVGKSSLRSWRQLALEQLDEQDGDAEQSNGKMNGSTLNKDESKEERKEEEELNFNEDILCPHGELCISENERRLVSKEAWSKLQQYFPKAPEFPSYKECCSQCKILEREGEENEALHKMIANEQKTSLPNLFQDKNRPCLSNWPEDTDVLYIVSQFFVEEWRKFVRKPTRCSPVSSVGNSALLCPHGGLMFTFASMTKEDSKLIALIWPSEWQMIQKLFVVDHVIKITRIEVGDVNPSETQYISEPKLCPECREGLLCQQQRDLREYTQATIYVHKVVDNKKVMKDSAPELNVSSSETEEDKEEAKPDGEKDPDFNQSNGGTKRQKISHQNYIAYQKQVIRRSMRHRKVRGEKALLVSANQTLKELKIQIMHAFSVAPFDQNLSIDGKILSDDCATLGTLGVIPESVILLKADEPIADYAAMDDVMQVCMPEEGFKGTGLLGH
inactive: [1]; compound concentration: 3.13uM -0.141 | [1]; compound concentration: 6.25uM -0.00525 | [1]; compound concentration: 12.5uM -0.0911 | [1]; compound concentration: 25uM -0.00111 | [1]; compound concentration: 50uM -0.0046 | [1]; compound concentration: 100uM -0.171 | [1]; compound concentration: 200uM -0.203 | [2]; compound concentration: 50uM -0.171 | [2]; compound concentration: 200uM -0.314 | [3]; compound concentration: 50uM -0.217 | [3]; compound concentration: 200uM -0.148

UCHL5 (UniProt Q9Y5K5)
UniProt Q9Y5K5, sequence (Q9Y5K5 whole entry): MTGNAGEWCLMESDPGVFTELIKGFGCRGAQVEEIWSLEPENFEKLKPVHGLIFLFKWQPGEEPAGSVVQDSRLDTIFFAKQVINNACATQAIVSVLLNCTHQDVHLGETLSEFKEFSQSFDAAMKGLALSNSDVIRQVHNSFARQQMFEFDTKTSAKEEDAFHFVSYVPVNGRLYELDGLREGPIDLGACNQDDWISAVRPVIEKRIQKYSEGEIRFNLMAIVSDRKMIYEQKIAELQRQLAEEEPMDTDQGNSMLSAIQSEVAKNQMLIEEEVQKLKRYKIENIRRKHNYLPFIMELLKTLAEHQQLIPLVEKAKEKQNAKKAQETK
inactive: [4]; compound concentration: 50uM -0.261 | [4]; compound concentration: 200uM -0.413 | [5]; compound concentration: 50uM -0.312 | [5]; compound concentration: 200uM -0.412 | [6]; compound concentration: 50uM -0.053 | [6]; compound concentration: 200uM -0.389 | [7]; compound concentration: 50uM 0.0591 | [7]; compound concentration: 200uM -0.0343 | [8]; compound concentration: 50uM -0.0586 | [8]; compound concentration: 200uM -0.0877 | [9]; compound concentration: 0.78uM -0.151 | [9]; compound concentration: 1.56uM -0.0693 | [9]; compound concentration: 3.13uM -0.187 | [9]; compound concentration: 6.25uM -0.075 | [9]; compound concentration: 12.5uM -0.156 | [9]; compound concentration: 25uM -0.346 | [9]; compound concentration: 50uM -0.111 | [9]; compound concentration: 100uM -0.166 | [9]; compound concentration: 200uM -0.211 | [10]; compound concentration: 0.78uM -0.425 | [10]; compound concentration: 1.56uM -0.183 | [10]; compound concentration: 3.13uM -0.22 | [10]; compound concentration: 6.25uM -0.255 | [10]; compound concentration: 12.5uM -0.281 | [10]; compound concentration: 25uM -0.176 | [10]; compound concentration: 50uM -0.209 | [10]; compound concentration: 100uM -0.17 | [10]; compound concentration: 200uM -0.35 | [1]; compound concentration: 0.78uM -0.162 | [1]; compound concentration: 1.56uM -0.217 | [1]; compound concentration: 3.13uM -0.188 | [1]; compound concentration: 6.25uM 0.0176 | [1]; compound concentration: 12.5uM -0.23 | [1]; compound concentration: 25uM -0.161 | [1]; compound concentration: 50uM -0.0913 | [1]; compound concentration: 100uM -0.178 | [1]; compound concentration: 200uM -0.266 | [2]; compound concentration: 50uM -0.0479 | [2]; compound concentration: 200uM -0.725 | [3]; compound concentration: 50uM -0.464 | [3]; compound concentration: 200uM -0.644

EIF3H (UniProt O15372)
UniProt O15372, sequence (O15372 whole entry): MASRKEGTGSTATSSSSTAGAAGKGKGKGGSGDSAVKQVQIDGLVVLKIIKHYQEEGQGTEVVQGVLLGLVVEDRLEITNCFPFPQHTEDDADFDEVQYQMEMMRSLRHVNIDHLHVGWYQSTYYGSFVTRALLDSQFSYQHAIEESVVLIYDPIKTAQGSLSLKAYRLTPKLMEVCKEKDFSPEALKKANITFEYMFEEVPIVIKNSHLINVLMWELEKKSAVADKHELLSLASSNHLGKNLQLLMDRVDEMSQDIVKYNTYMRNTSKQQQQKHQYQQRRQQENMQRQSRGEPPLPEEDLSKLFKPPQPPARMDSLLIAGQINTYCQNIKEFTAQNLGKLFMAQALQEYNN
inactive: [4]; compound concentration: 50uM 4e-05 | [4]; compound concentration: 200uM -0.0195 | [5]; compound concentration: 50uM 0.0525 | [5]; compound concentration: 200uM 0.0675 | [6]; compound concentration: 50uM -0.0138 | [6]; compound concentration: 200uM -0.124 | [7]; compound concentration: 50uM -0.0892 | [7]; compound concentration: 200uM -0.0788 | [8]; compound concentration: 50uM 0.0209 | [8]; compound concentration: 200uM -0.0491 | [9]; compound concentration: 0.78uM -0.172 | [9]; compound concentration: 1.56uM 0.005 | [9]; compound concentration: 3.13uM 0.0821 | [9]; compound concentration: 6.25uM -0.12 | [9]; compound concentration: 12.5uM -0.146 | [9]; compound concentration: 25uM -0.153 | [9]; compound concentration: 50uM 0.125 | [9]; compound concentration: 100uM 0.0329 | [9]; compound concentration: 200uM -0.275 | [10]; compound concentration: 0.78uM -0.105 | [10]; compound concentration: 1.56uM 0.0364 | [10]; compound concentration: 3.13uM -0.02 | [10]; compound concentration: 6.25uM 0.0572 | [10]; compound concentration: 12.5uM 0.182 | [10]; compound concentration: 25uM -0.109 | [10]; compound concentration: 50uM 0.0801 | [10]; compound concentration: 100uM 0.0419 | [10]; compound concentration: 200uM 0.454 | [1]; compound concentration: 0.78uM 0.0712 | [1]; compound concentration: 1.56uM -0.0618 | [1]; compound concentration: 3.13uM -0.213 | [1]; compound concentration: 6.25uM 0.288 | [1]; compound concentration: 12.5uM 0.201 | [1]; compound concentration: 25uM 0.184 | [1]; compound concentration: 50uM 0.306 | [1]; compound concentration: 100uM -0.0743 | [1]; compound concentration: 200uM 0.179 | [2]; compound concentration: 50uM -0.165 | [2]; compound concentration: 200uM -0.139 | [3]; compound concentration: 50uM 0.00258 | [3]; compound concentration: 200uM 0.0942
